Hit rate of the full screen: of about 30,000 compounds, about 580 (1.9%) were called active. The entries come from a sample that favours actives as a whole. Unmarked numbers belong to inactive results. No stated cut-off is given here; in the data, active means inhibition above about 43%; inactive means the rest.
biological target: Serine/threonine-protein kinase ULK1 (Homo sapiens) (UniProt O75385); assay: ULK1 kinase inhibitors, primary screen, biochemical, AlphaScreen (AID 1259251); conditions: AlphaScreen Atg13 phosphorylation by ULK1, luminescence; at 5.96 µM; stronger effect = higher value;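 further: 0% = median of compound wells and 100% = no enzyme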
Sequence (O75385 whole entry, looked up): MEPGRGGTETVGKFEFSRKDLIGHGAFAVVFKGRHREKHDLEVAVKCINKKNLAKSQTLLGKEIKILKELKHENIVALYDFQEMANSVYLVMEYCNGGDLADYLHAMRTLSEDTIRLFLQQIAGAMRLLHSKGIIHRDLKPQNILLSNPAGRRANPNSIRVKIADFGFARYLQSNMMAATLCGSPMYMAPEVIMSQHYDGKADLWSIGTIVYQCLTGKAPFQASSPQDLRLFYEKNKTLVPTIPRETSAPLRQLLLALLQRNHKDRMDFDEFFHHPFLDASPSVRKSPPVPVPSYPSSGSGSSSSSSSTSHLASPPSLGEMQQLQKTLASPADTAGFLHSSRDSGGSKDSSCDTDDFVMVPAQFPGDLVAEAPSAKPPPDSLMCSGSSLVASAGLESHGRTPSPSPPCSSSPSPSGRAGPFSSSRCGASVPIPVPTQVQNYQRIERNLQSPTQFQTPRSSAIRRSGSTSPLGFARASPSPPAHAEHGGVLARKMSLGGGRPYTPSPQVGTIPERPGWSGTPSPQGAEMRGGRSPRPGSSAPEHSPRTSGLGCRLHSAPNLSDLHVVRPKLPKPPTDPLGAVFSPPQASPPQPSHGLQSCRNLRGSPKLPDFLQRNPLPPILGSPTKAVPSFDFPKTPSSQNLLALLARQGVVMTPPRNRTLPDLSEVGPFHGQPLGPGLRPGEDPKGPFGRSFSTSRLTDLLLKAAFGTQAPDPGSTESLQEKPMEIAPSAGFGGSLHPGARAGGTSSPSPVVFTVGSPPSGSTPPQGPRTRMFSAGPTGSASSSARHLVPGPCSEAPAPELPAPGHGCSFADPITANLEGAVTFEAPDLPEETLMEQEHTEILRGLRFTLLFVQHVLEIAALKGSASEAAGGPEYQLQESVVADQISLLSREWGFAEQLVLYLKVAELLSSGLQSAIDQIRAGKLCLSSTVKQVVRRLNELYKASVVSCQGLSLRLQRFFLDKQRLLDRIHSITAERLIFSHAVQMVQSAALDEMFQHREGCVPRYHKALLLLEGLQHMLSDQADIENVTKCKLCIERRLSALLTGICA

Compound | inhibition
CNC(=O)c1ccccc1Nc1cc(Nc2ccc(C(=O)N(C)C)cc2)ncc1C(F)(F)F | 86.4% (active)
CCN(CC)C(=O)C1CCCN(c2nc(NCCOc3ccccc3)c3ncn(C(C)C)c3n2)C1 (configuration not stated) | 4.04%
c1ccc(CN2CCC(Nc3nc(NCc4ccc5c(c4)OCO5)nc4c3ncn4C3CCCCC3)CC2)cc1 | 1.3%
C/C(CC(=O)NC1CCCC1)=N\NC(=O)COc1cccc(C)c1 | -34.7%
CC(C)(C)c1ccc(S(=O)(=O)NCc2nc(-c3ccncc3)n[nH]2)cc1 | 2.8%
CCN(CC)C(=O)C1CCCN(c2nc3ccc(C(=O)Nc4ccc(NC(C)=O)cc4)cc3s2)C1 (configuration not stated) | -20.8%
O=C(NCc1cccc(NC(=O)C2CC2)c1)Nc1ccc(-c2cn[nH]c2)cc1 | 6.93%
Cn1cc(-c2nc(Nc3ccc(-n4cnc(N5CCC(O)CC5)n4)cc3)ncc2Br)cn1 | 85.1% (active)
O=C1CCCN1CCn1cnc2c(NCc3cccc(C(F)(F)F)c3)nc(Nc3nccc4ccccc34)nc21 | -5.58%
Cc1ccc(-c2ncn(-c3ccc(Nc4ncc(F)c(-c5cccc(N6CCOCC6)c5)n4)cc3)n2)cn1 | -16.4%
COc1nc(Nc2ccccc2)nc(-c2ccc(C(=O)NC3CC3)cc2)n1 | 22.8%
Cc1nc(C)n(-c2ccc(Nc3cc(-n4ccnn4)ccn3)cc2)n1 | -1.71%
N#Cc1cccc(-c2ccnc(Nc3ccc(N4CCOCC4)cc3)n2)c1 | 7.92%
FC(F)(F)c1ccc(Cn2cnc3c(Nc4ccc5c(c4)OCO5)nc(N4CCC(N5CCOCC5)CC4)nc32)cc1 | 10%
CC(C)N(CCNC(=O)C1CCN(c2ccc(Nc3ccccc3)nn2)CC1)C(C)C | 0.63%
CNC(=O)c1cc(F)ccc1Nc1cc(Nc2ccc(NC(C)=O)cn2)ncc1C(F)(F)F | 89% (active)
COCCNc1cc(-c2ccc(F)cc2)nc(C)n1 | 0.77%
COc1cccc(Nc2nccc(-c3ccc4c(=O)n(C5CC5)c(C)nc4c3)n2)c1 | 21.2%
COc1ccc(-c2nc(NCCN3CCOCC3)c3ncn(-c4ccccc4)c3n2)cn1 | -16.5%
Cn1cc(-c2cc(Nc3ccc(N4CCOCC4)cn3)ncc2Cl)cn1 | 53.2% (active)
COc1ccc2c(c1)CC(C(=O)Nc1nc3ccc(-c4cn[nH]c4C)cc3s1)CO2 (configuration not stated) | -7.18%
O=C(Nc1ccc2[nH]ncc2c1)[C@H]1C[C@@H](O)CN1C(=O)Cc1ccc(Br)cc1 | 5.77%

Compound | inhibition
CC(C)N(CCNC(=O)Cc1cn(-c2ccc(Nc3ccc(N4CCOCC4)cc3)nn2)c2ccccc12)C(C)C | 5.92%
O=C(Nc1ccc(N2CCOCC2)cc1)c1cnc(Nc2ccc(-n3ccnc3)cc2)s1 | 17.6%
COc1cccc(CNC(=O)Nc2ccc(-c3cn[nH]c3)cc2OC2CCNC2)c1 (configuration not stated) | 55.8% (active)
CCCNC(=O)c1ccc2nc(-c3c(C)nn(C)c3C)sc2c1 | 1.04%
Cc1nc(C)n(-c2ccc(Nc3ncc4ccc(-c5cnn(C)c5)cc4n3)cc2)n1 | 75.2% (active)
c1cncc(Nc2nccc(Nc3ccc(N4CCOCC4)cc3)n2)c1 | 10%
Cn1c(Nc2nc(NCc3cccc(C(F)(F)F)c3)c3ncn(C4CCCCC4)c3n2)nc2ccccc21 | 8.91%
COc1cc(NC(=O)c2ccnc(-c3c(C)noc3C)c2)cc(OC)c1OC | 3.86%
COc1cc2nc(Nc3ccc(-n4ccnc4)cc3)nc(Nc3cc(OC)c(OC)c(OC)c3)c2cc1OC | -15.5%
CC(=O)c1cccc(-c2nc3c(NCCCN4CCCC4=O)ncnc3n2C(C)C)c1 | 5.85%
Cc1cc(NCc2ccccc2)nc(N2CCN(Cc3ccc4c(c3)OCO4)CC2)n1 | -4.09%
CCCNc1nc(-c2cccc(C(C)=O)c2)nc2c1ncn2-c1ccccc1 | -6.8%
CC(C)(C)c1nc(-c2cccc(NS(=O)(=O)c3c(F)cccc3F)c2F)c(-c2ccnc(N)n2)s1 | 66.2% (active)
COc1cc(NC(=O)c2cnc(Nc3ccc(C(F)(F)F)cc3)s2)cc(OC)c1OC | -10.3%
COc1ccc(-c2nc3ncnc(NCCc4ccc(O)cc4)c3[nH]2)cn1 | -9.33%
Cn1cc(-c2ccc3cnc(Nc4ccc(-n5cnc(N6CCOCC6)n5)cc4)nc3c2-c2cnn(C)c2)cn1 | 51.5% (active)
CC1(C(=O)Nc2ccc(-c3cn[nH]c3)cc2)COc2ccccc2C1 (configuration not stated) | -8.37%
O=C(NC1CCN(Cc2ccccc2)CC1)c1cccc(-c2cccs2)n1 | -5.23%
O=C(NCc1cccnc1)c1ccnc(NCc2cccnc2)c1 | 8.32%
c1ccc(-c2ncn[nH]2)c(Nc2ccnc(Nc3ccc(N4CCOCC4)cc3)c2)c1 | 24.2%
Cc1noc(C)c1-c1nc(N)c2ncn(-c3ccccc3)c2n1 | 29.2%
CC(C)NC(=O)c1cccc(NC(=O)Nc2ccc(-c3ccnc(N)n3)cc2)c1 | 1.02%

Compound | inhibition
COc1ccc(Oc2ncc(-c3ccc(OC)cc3)cn2)cc1 | -2.6%
c1ccc(CN2CCC(Nc3nc(NCCOc4ccccc4)c4[nH]cnc4n3)CC2)cc1 | -28%
COCCn1nnnc1C(c1cc2ccc(C)cc2[nH]c1=O)N1CCc2ccccc21 (configuration not stated) | -5.34%
c1cc(Nc2nc(Nc3ccc(N4CCOCC4)cc3)c3ncn(-c4ccsc4)c3n2)ccn1 | 19.3%
COc1ccc(C2=NC(C)(C)NC(c3ccccc3O)C2)cc1 (configuration not stated) | 22.6%
Cc1c[nH]c2ncnc(-c3ccc4c(C(=O)Nc5cccc(C(=O)NC(C)C)c5)n(CC5CC5)nc4c3)c12 | 50.2% (active)
O=C(Nc1ccc2[nH]ncc2c1)C1CCN(C(=O)[C@@H](O)c2ccccc2Cl)CC1 | 2.37%
CCN(C(=O)c1ccc(Br)cc1)c1ccccc1 | 2.64%
CNC(=O)c1cc(F)ccc1Nc1cc(Nc2ccc3[nH]ncc3c2)ncc1C(F)(F)F | 78.3% (active)
COc1cccc(CN(CC2CC2)C(=O)Nc2ccc(-c3cn[nH]c3)cc2OC)c1 | -27.8%
CCN(CC)C(=O)C1CCCN(c2cc(Nc3ccccc3)nc(N)n2)C1 (configuration not stated) | 13.1%
CC(C)n1c(-c2ccc(C(N)=O)cc2)nc2c(NCCN3CCOCC3)ncnc21 | -4.64%
COC(=O)c1ccc(Cn2c(-c3nnc(CC(C)C)o3)cc3ccccc32)o1 | -10%
COc1ccc(CCNc2nc(-c3ccc(N4CCOCC4)nc3)ncc2C)cc1 | -5.93%
O=C(NCCc1ccc(O)cc1)c1csc(Nc2cnccn2)n1 | 12.4%
CC(C)n1cnc2c(NCCO)nc(Nc3ccc(C(F)(F)F)cc3)nc21 | -7.45%
CC(=O)Nc1ccc(Nc2nc(Nc3ccccn3)ncc2C)cc1 | 8.71%
CNC(=O)c1ccccc1Nc1cc(Nc2ccc(N3CCOCC3)cc2OC)ncc1F | 16.4%
O=C(NCCCN1CCCC1=O)C1CCN(c2ccc(Nc3ccc4ncccc4c3)nn2)CC1 | 7.45%
CC(C)n1cnc2c(NCc3ccccc3)nc(NC3CCC(O)CC3)nc21 (configuration not stated) | 0.05%
Cc1ccc(-c2ncn(-c3ccc(Nc4nccc(-c5cc(C#N)cc(N6CCCC(O)C6)c5)n4)cc3)n2)cn1 (configuration not stated) | 0.75%
COC(=O)c1ccc(C2Nc3c(C(=O)OC)cccc3C3C=CCC32)cc1 (configuration not stated) | 7.56%

Compound | inhibition
O=C(Nc1ccc(N2CCOCC2)cc1)c1csc(Nc2ccc(-n3ccnc3)cc2)n1 | 47.9% (active)
CC(=O)OCc1nc2ccc(-c3ccncc3)cc2[nH]1 | -6.82%
CC(C)c1nc2ccc(-c3cn[nH]c3)cc2c(=O)[nH]1 | 69% (active)
CCOC(=O)c1cc[n+](CC(=O)c2ccc(NC(=O)c3ccccc3)cc2)cc1 | 3.76%
O=C(Oc1ccc([N+](=O)[O-])cc1)c1ccc2c(c1)C(=O)N(c1ccc([N+](=O)[O-])cc1)C2=O | 8.64%
Cc1nn(C)c(C)c1-c1nc2ccc(C(=O)NCCO)cc2s1 | 1.9%
COC(c1ccccc1)(c1ccccc1)C(Oc1nc(C)cc(C)n1)C(=O)O (configuration not stated) | 5.25%
Cn1nnnc1-c1ccc(Nc2nccc(-c3ccc(N4CCC(O)CC4)c(C#N)c3)n2)cc1 | 64.2% (active)
Cc1ncccc1-c1ncn(-c2ccc(Nc3nccc(-c4cc(F)cc(N5CCOCC5)c4)n3)cc2)n1 | 5.38%
c1ccc(N2CCN(c3nc(NCCN4CCOCC4)c4ncn(C5CCCCC5)c4n3)CC2)nc1 | -0.56%
Oc1c(Cl)cc(Cl)c(Cl)c1Cc1c(O)c(Cl)cc(Cl)c1Cl | 75.9% (active)
CC(C)n1cnc2c(Nc3ccc(N4CCOCC4)cc3)nc(Nc3ccncc3)nc21 | 55.3% (active)
O=C(NCc1nc2ccccc2[nH]1)c1cccc(Nc2ncccn2)n1 | 10.3%
c1ccc(Oc2cc(NC3CC3)ncn2)cc1 | 4.64%
COc1cc2nc(Nc3nccc4ccccc34)nc(NCc3cccc(C(F)(F)F)c3)c2cc1OC | -3.82%
COc1cc2nc(-c3csc4ccccc34)nc(Nc3ccc(Oc4ccccc4)cc3)c2cc1OC | -36.4%
Nc1nc(NCc2cccnc2)nc2c1ncn2-c1ccsc1 | 2.79%
Nc1nc(NCc2ccccc2)cc(NCc2cccnc2)n1 | -4.44%
O=C1NC(=S)NC(=O)C1=Cc1ccc(-c2ccc([N+](=O)[O-])c(Cl)c2)o1 | 24.2%
O=C(Nc1nc2c(s1)CN(Cc1ccccc1)CC2)c1cc(Cl)ccc1Cl | -4.96%
COc1cc(C(=O)N2CCOCC2)ccc1Nc1cc(NCc2cccc(S(C)(=O)=O)c2)c(C(F)(F)F)cn1 | -14.6%
